# Screening data: PubChem BioAssay, National Center for Advancing Translational Sciences (NCATS)
# ERG Ets-DNA blk – inhibitors of human ERG Ets domain-DNA interaction | P11308 | fluorescence polarization, His-ERG Ets domain / labelled DNA | Potency, µM (titrated, usually from 76.9 µM), without a hit: top-dose FP activity, negative = inhibition, most hits filed as inhibitors | 370,000 compounds, 0.028% hits; active = well fitted inhibition curve with a large enough effect in the polarisation, with a control signal flat; inconclusive = small, poorly fitted or top-dose-only effect, or effect the other way, or a change in a side signal; inactive = no such curve, though single readings can be large or run the other way; the % refers to the polarisation;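 note: polarization taken with two DNA probes labelled with fluorescein and Texas red; potency is the fitted concentration of half-maximal effect; % of control where 0% means no effect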
#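 His-tagged ERG Ets domain (1 uM in the protein solution; 300mM KCl, 50mM Tris-HCl, 1mM EDTA, 1mM DTT, pH 7.5) received compound, then a probe mix of 5 nM fluorescein-DNA and 100nM Texas-615-DNA. Fluorescence polarization was read for both dyes.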
# D1 PAM – human D1 dopamine receptor positive modulation. potentiation, % at 10 µM. AID 504651. HEK293 TREx D1 cells, calcium flux, dopamine EC20 potentiation. 360,000 compounds, 0.036% hits; in the data active = potentiation above about 30%; note: 0% is about no effect
# Target sequence (P21728 whole entry, looked up): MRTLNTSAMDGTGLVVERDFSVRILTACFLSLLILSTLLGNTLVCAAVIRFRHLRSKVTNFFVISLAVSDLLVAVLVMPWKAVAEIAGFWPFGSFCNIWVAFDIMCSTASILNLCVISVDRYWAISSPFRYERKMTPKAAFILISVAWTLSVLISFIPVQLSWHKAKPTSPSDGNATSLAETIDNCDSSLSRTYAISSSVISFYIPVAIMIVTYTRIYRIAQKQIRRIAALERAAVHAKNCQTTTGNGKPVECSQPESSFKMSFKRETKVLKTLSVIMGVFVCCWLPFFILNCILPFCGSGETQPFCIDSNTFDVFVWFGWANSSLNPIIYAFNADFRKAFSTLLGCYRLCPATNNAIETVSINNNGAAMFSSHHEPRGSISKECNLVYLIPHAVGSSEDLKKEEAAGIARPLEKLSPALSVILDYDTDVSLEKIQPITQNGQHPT
# D1 antag – human D1 dopamine receptor antagonism; P21728; HEK293 TREx D1 cells, calcium flux, dopamine EC80; active compounds read low; activity change, negative = inhibition, % at 10 µM; 360,000 compounds, 3.2% hits; AID 504652; in the data active = activity change below about -30%; note: % is set by controls: 0 for no effect and ±100 for the full control effect
#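 Kinetic fluorescence of a calcium dye serves as the read-out. D1-expressing Hek293 Trex cells, induced overnight at 30 C, are exposed to compound for 180 s before an EC80 dopamine addition, then read 180 s further.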
# D3 ag – agonists of human D3 dopamine receptor; P35462; D3R DiscoveRx beta-arrestin cells, luminescence, 90 min; max activation, %; 410,000 compounds, 0.58% hits; AID 652048; in the data active = max activation above about 30%; note: 0% is about no effect
#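 Agonist-mode cell screen: cells plated at 1500/well and incubated overnight at 37 °C, then exposed to library compounds for 90 min at 37 °C. Detection reagent was added for 30–60 min at room temperature, and luminescence was read.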
# D3 antag – antagonists of human D3 dopamine receptor; P35462; D3R cells, DiscoveRx beta-arrestin luminescence, antagonist mode; active compounds read low; AID 652054; max response, negative = inhibition, %; 360,000 compounds, 2.5% hits; in the data active = max response below about -50%; inconclusive = no clear call, values can overlap the other calls; note: % is set by controls: 0 for no effect and ±100 for the full control effect
#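 Cells plated overnight at 1500 cells/well, then exposed to library compounds with dopamine controls for 90 minutes at 37 degrees C. DiscoveRx reagent added for 30–60 minutes at room temperature; luminescence read, quantitative HTS format.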
# D1 ag – activates the human D1 dopamine receptor; activation, % at 2 µM; 360,000 compounds, 1% hits; AID 504660; P21728; HEK293 T-REx D1 cells, calcium flux, agonist mode; in the data active = activation above about 30%; note: 0% is about no effect
#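 Inducible HEK293 T-REx D1 cells, force-coupled to calcium signalling, were plated at 4000 cells/well with tetracycline and held overnight at 30 C. After no-wash calcium dye loading, compound-evoked calcium rise over 180 s flagged agonists.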
# The depositor's hits bear a star; u = inconclusive; x = no result shown. A selection: hits, their analogues and other compounds. The true share with any hit is near 6.1%.
SMILES,ERG Ets-DNA blk,D1 PAM,D1 antag,D3 ag,D3 antag,D1 ag
NC(=O)C1CC(=O)N(c2ccc(OCc3ccc(Cl)cc3)cc2)C1 (stereo not drawn),-5%,-6,-39*,4,-1,18
CCOc1ccccc1C1CC(=O)Nc2cc3c(cc21)OCO3 (stereo not drawn),-7%,1,-8,1,6,5
CCCCN(C)CC(O)Cn1cc(/C=C/C(=O)c2cccs2)c2ccccc21 (stereo not drawn),-11%,-8,-20,-13,-24,67*
O=C(CN1C(=O)S/C(=C\C=C\c2ccccc2)C1=O)N1CCOCC1,2%,8,-40*,-2,10,0
Oc1ccccc1-c1cncn1Cc1ccccc1,-8%,0,-8,-23,-22,3
CC(C)(C)NC(=O)NC(=O)CSc1ncccn1,1%,-8,-35*,1,-4,4
Cc1ccccc1-c1n[nH]c(=S)o1,1%,0,8,-6,-5,2
Cc1nn(-c2cc(N3CCCC3)ccc2[N+](=O)[O-])c(=O)c2ccccc12,0%,2,-1,-1,-59*,1
S=c1[nH]nc(Cc2cccc3ccccc23)n1-c1ccccc1,2%,-4,8,-1,-51*,2
COc1cccc(CC2(CO)CCN(Cc3ccc4cccc(F)c4n3)CC2)c1,-1%,-1,3,-17,-82*,7
COc1ccc(C(=O)C2CCCN(Cc3c(C)[nH]c4ccccc34)C2)c(OC)c1 (stereo not drawn),x,-2,-2,x,x,2
COc1ccc(-c2nn(C)c3sc(C(=O)N4CCOCC4)cc23)cc1OC,-1%,-3,-60*,1,9,1
Cc1ccc(NC(=S)NCC2CCN(C(C)c3ccccc3)C2)cc1C (stereo not drawn),4%,-6,-63*,-17,-25,10
COc1ccc(OCC2NCCc3cc(OC)c(OC)cc32)cc1 (stereo not drawn),-7%,-3,-9,-2,-6,7
c1ccc2c(CNc3ccc(CNc4ncn[nH]4)cc3)cccc2c1,3%,-7,-46*,-9,u,11
CCC1CCCCN1C(=O)CSc1nc2c([nH]c3ccccc32)c(=O)n1C (stereo not drawn),0%,-2,3,8,10,0
COC(=O)c1ccc(CSc2nnc(-c3c[nH]c4ccccc34)n2C)o1,7%,x,-4,-3,-17,4
COC(=O)C1=C(C(=O)OC)[C@@H]2N(C)c3ccc(OC)cc3[C@@]23C[C@@H](C(=O)OC)N(C(=O)C2CCC2)C3=N1,-15%,-1,0,0,-5,-1
CCc1nc(NCC2CCCO2)c(C#N)c2c1COC(C)(C)C2 (stereo not drawn),-7%,-2,-35*,8,20,1
COc1cccc(NC(=O)C2CCN(c3nc4ccccc4nc3C(F)(F)F)CC2)c1,-6%,5,25,32*,x,3
Cc1nc2ccccn2c1-c1csc(Nc2cccc(O)c2)n1,8%,2,-4,-3,18,0
CCc1nc2c(OCc3cccc(OC)c3)cccn2c1N(C)C(=O)c1ccc(OC)cc1,x,x,x,-10,u,x
COc1ccc(NC(=O)CN2C(=O)C(C)(C)c3ccccc32)cc1Cl,-8%,-1,-50*,3,x,4
Cc1cccc(N2CCN(C(=O)c3nn(C)c4c3CS(=O)(=O)c3ccccc3-4)CC2C)c1 (stereo not drawn),-15%,0,-6,-9,10,1
COc1ccc(NC(=O)c2oc3ccccc3c2NC(=O)c2cc3ccccc3o2)c(OC)c1,-4%,0,-5,-3,x,2
SMILES,ERG Ets-DNA blk,D1 PAM,D1 antag,D3 ag,D3 antag,D1 ag
O=C(c1cccc(C(F)(F)F)c1)N1CCCCCC1,-2%,-6,-56*,-6,14,2
CCN(CCO)CCCC(C)Nc1ccnc2cc(Cl)ccc12 (stereo not drawn),x,x,x,5,x,x
Cc1ccc(NC(=O)CCN2C(=O)NC3(CCCC3)C2=O)c(C)c1,5%,-14,-34*,-2,u,2
CN(Cc1ccccc1)Cc1cc(=O)oc2ccccc12,x,x,x,-6,0,x
O=C1NC(=S)SC1=Cc1ccccc1Cl,12%,x,x,38*,16,x
Cc1cc(C)c(CN2CCN(C(=O)Cn3cnc4c(NCc5ccccc5)ncnc43)CC2)c(C)c1,6%,x,x,31*,11,x
